# Screening results: PubChem, several laboratories
# Compounds with a hit are over-represented: about 12% of the library has one in this group of screens.
# Lmaj promast: Leishmania major promastigote growth inhibition. Leishmania major promastigotes, resazurin fluorescence viability. inhibition, % at 10 µM. 200,000 tested, 9% active. AID 1063; in the data active = inhibition above about 50%;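 also: promastigotes grown with compound for 44 hours at 28 °C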
# WT yeast gro inh: growth inhibition of WT yeast, mitochondrial fusion screen; 190,000 tested, 2.1% active; AID 1362; inhibition, % at 10 µM; mitochondrial fusion phenotypic screen, WT strain; in the data active = inhibition above about 58%; tested in S. cerevisiae
# Cl transport mod: modulators of human KCC2 chloride dependent transport. B-score of Tl+ flux slope (higher = more flux/activation; lower = inhibition) at 10 µM. 190,000 tested, 2.2% active. AID 1456. Q9H2X9. KCC2 cells, thallium flux FluoZin-2 fluorescence;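 active = thallium flux slope and its plate-corrected score both differing from the plate sample mean at a set confidence after two filtering rounds, in either direction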;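 also: slope of fluorescence scaled to starting intensity during 10 to 20 s after thallium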
# Target sequence (Q9H2X9 whole entry, looked up): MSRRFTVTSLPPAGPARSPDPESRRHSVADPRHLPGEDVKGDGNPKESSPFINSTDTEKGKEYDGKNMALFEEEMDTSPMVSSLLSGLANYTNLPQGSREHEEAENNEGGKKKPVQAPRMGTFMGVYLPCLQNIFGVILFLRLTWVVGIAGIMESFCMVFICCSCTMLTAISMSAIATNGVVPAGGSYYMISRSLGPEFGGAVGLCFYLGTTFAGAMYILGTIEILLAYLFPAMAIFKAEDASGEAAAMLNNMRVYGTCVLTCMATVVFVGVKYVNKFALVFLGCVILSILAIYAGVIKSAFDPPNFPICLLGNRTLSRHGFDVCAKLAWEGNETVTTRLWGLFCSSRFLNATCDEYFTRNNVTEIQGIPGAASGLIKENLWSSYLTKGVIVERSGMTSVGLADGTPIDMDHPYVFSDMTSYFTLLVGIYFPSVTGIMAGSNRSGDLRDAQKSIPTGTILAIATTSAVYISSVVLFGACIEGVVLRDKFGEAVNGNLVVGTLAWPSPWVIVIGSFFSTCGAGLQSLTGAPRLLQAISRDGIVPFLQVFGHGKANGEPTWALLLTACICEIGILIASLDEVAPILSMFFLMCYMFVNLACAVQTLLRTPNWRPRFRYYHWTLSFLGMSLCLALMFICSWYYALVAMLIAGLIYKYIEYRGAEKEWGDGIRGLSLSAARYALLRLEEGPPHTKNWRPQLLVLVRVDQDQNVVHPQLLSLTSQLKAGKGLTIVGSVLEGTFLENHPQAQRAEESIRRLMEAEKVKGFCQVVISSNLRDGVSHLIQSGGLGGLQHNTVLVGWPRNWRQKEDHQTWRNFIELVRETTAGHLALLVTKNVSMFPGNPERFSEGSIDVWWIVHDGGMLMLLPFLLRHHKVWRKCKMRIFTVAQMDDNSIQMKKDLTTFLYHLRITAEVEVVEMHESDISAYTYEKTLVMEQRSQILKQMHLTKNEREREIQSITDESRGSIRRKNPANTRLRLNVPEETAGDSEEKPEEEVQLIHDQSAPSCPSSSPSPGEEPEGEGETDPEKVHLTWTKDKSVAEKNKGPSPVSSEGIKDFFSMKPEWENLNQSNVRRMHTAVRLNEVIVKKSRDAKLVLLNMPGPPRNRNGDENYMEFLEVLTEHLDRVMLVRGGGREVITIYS
# ROMK primary: human ROMK K+ channel modulation, primary screen | P48048 | Tet-inducible ROMK, thallium flux fluorescence; actives lie on both sides | 130,000 tested, 2% active | B-score at 10 µM | AID 1918;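 active = signal ratio slope over the read window, or its plate-corrected B-score, at least 3 SD from the plate mean, either direction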;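 also: B-score of the F/F0 ratio slope over 7 to 12 s after thallium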
# m-calpain inh: inhibitors of pig calpain II | purified calpain II, fluorogenic peptide substrate, 30 min | inhibition, % at 16 µM | 220,000 tested, 0.37% active | AID 1236;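 active = inhibition above about 50%, limit read from the data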
# ROMK hit retest: human ROMK channel modulation, retest confirmation | shares compounds with ROMK primary | ROMK thallium flux, fluorescence ratio; hits give low values | normalized thallium flux (F/F0 slope) at 10 µM | 3,000 tested, 54% active | AID 1917;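 active = Flux at 10 µM at least 3 SD below or above vehicle control mean in one or both replicates; inconclusive = no clear call, values can overlap the other calls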
# A number is an active result; – = inactive; ? = inconclusive; · = no result shown.
SMILES,Lmaj promast,WT yeast gro inh,Cl transport mod,ROMK primary,m-calpain inh,ROMK hit retest
COc1ccc2c(=O)c3c(=O)n(Cc4ccco4)c(C(C)C)nc3oc2c1,–,–,–,·,–,·
O=C(C1CCCCC1)N1CCN(c2nc(-c3ccc(F)cc3)cs2)CC1,–,–,–,–,–,·
CCOC(=O)c1cc(-c2ccccc2)n(CC(=O)Nc2cccc(OC)c2)c1C,–,–,–,-4.79,–,–
CC1=C(C(=O)OCC2CCCO2)C(c2coc3ccc(Cl)cc3c2=O)C2=C(CCCC2=O)N1 (centres undefined),–,–,–,-2.7,–,–
O=C(CSc1ccc2c(c1)OCCO2)Nc1cccc(S(=O)(=O)N2CCCCC2)c1,–,–,–,·,–,·
O=[N+]([O-])c1ccc(O)c(C(C#Cc2ccccc2)N2CCOCC2)c1 (centres undefined),·,·,–,·,–,·
COc1ccc(N2CCN(C(=O)CCNS(=O)(=O)c3ccccc3)CC2)cc1,–,–,–,–,–,·
CC/C(=N/Nc1cccc(Cl)c1)c1cnnc(SC)n1,–,–,–,–,–,·
CC(c1ccco1)N(C(=O)CSc1ccc(Br)cc1)c1ccccn1 (centres undefined),–,–,–,-4.1,–,0.058
CCOc1ccc(OCC)c(NC(=O)C2CCN(S(=O)(=O)c3cnc[nH]3)CC2)c1,–,–,–,–,–,·
O=C(CSc1ncccn1)NC1CCCc2ccccc21 (centres undefined),–,–,–,–,–,·
CCC(C)N=C1CC(C)(C)CC(=O)/C1=C(/O)Cc1ccccc1 (centres undefined),–,–,–,–,–,·
CN(c1ccccc1)S(=O)(=O)c1cccc(NC(=O)c2ccc3ncsc3c2)c1,·,·,·,·,–,0.0673
C=CCn1c(CCC(O)COCCC)n[nH]c1=S (centres undefined),–,–,·,·,–,·
COc1cc(-c2nc3ccc4ccccc4c3c3c2CCC3)cc(OC)c1OC,–,–,–,–,–,·
CCOC(=O)N1CCN(c2ccc(C(C)=O)cc2F)CC1C (centres undefined),–,–,–,–,–,·
O=C(O)c1cccc(CN2C(=O)S/C(=C/c3cccc([N+](=O)[O-])c3)C2=O)c1,·,·,–,-12,–,0.03
COc1ccc(CCc2nnc(CCC(=O)N(C)Cc3ccnc4ccccc34)o2)cc1,–,–,–,–,–,·
CN1CCN(Cc2c(O)ccc3cc(-c4ccccn4)c(=O)oc23)CC1,–,–,–,-3.3,–,0.059
c1ccc(-c2c(-c3ccccc3)n(Cc3ccco3)c3ncnc(NCCCn4ccnc4)c23)cc1,100,73,·,-3.9,–,?
CCCCCc1cc(O)c2c(C)cc(=O)oc2c1,–,–,–,·,–,0.055
COc1ccccc1CNCC(O)Cn1c2ccccc2c2ccccc21 (centres undefined),100,–,–,-3.2,–,0.061
Cc1ccccc1-c1ccc(/C=C2/SC(N3CCOCC3)=NC2=O)o1,·,·,–,·,–,·
O=C1CC(c2ccc(Cl)cc2)CC(O)=C1C=NCc1ccc(Cl)c(Cl)c1 (centres undefined),–,–,–,–,–,·
Cc1ccccc1Cn1nc(C)c(NC(=O)/C=C/c2cnn(C)c2C)c1C,–,–,–,–,–,·
SMILES,Lmaj promast,WT yeast gro inh,Cl transport mod,ROMK primary,m-calpain inh,ROMK hit retest
c1ccc2c(c1)CCN(C1=Nc3cccc4cccc1c34)C2,69,–,–,-2,–,0.054
CCOC(=O)N/N=C/c1cc(C)n(-c2cccc3ccccc23)c1C,–,–,–,·,–,·
N#Cc1nc(-c2cccs2)oc1NCc1ccccc1,–,–,–,-3.62,–,0.0541
Cc1cccn2c(=O)c3cc(C#N)c(=NC(=O)c4ccncc4)n(CCCOC(C)C)c3nc12,61,–,·,-4.3,–,0.049
O=C(COc1ccccc1Br)NC1CCCC1,–,–,–,·,–,0.0688
COc1ccc(-c2csc(N3CCC(c4ccccc4)CC3)n2)cc1,–,–,–,–,–,·
CC(NC(=O)c1ccccc1)c1nc2ccccc2n1Cc1ccc(C#N)cc1 (centres undefined),–,–,–,–,–,·
CCOC(=O)C(=NCCCN(C)C)NNc1cc(C(F)(F)F)ccc1Cl,–,–,–,-2.7,–,0.059
O=C(NCc1ccco1)C1CC(c2ccccc2C(F)(F)F)=NO1 (centres undefined),·,·,–,·,–,·
O=C(CN1C(=O)NC2(CCCc3ccccc32)C1=O)Nc1cccc(S(=O)(=O)N2CCCCC2)c1 (centres undefined),–,–,–,·,–,·
CCC1=NN2C(=N)/C(=C\c3ccc(SCc4ccco4)o3)C(=O)N=C2S1,–,–,·,·,–,·
CC(C)CN1CCN(C2CCN(C(C)C)CC2)C(CCO)C1 (centres undefined),–,–,–,–,–,·
Cc1cc(C)n(/N=C/c2cccs2)c(=O)c1C#N,–,–,–,–,–,·
CN(Cc1ccccc1)C(=O)C1CCCN1S(=O)(=O)c1ccc2c(c1)n(C)c(=O)c(=O)n2C (centres undefined),·,·,–,·,–,·
COc1cc(/C=C2/C(=O)CNC2=O)ccc1O,–,–,–,-2.93,–,0.0611
COc1ccccc1/C=C/C1(C(=O)NC2CCCC2)CC(=O)N1c1ccc(C)cc1 (centres undefined),–,–,–,-5,–,0.062
O=[N+]([O-])c1ccc(C2CCCC/C2=N/OCc2ccccc2F)c([N+](=O)[O-])c1 (centres undefined),–,–,–,·,–,·
Cc1cnnn1-c1ccc([N+](=O)[O-])cc1,–,–,–,-3.24,–,–
COc1ccc(NC(=O)c2ccc(NCC3CCCO3)c([N+](=O)[O-])c2)cc1 (centres undefined),–,–,–,–,–,·
Clc1ccccc1-c1nnc2sc(-c3ccccn3)nn12,–,–,–,·,–,–
Cc1cccc(Nc2nc(NCc3ccco3)nc(N)c2[N+](=O)[O-])c1,·,·,–,·,–,·
COC(=O)CCC(=O)Nc1sc2c(c1C#N)CCCC2,–,–,–,5.86,–,–
CNC(=O)c1sccc1-n1cccc1,–,–,–,2.9,–,–
CC(C)=CCN1CCN(Cc2c(C)nn(C)c2Cl)CC1CCO (centres undefined),–,–,–,–,–,·
COc1cc(OC)cc(C(=O)NCCCN2CCN(CCCNC(=O)c3cc(OC)cc(OC)c3)CC2)c1,–,–,–,–,–,·
SMILES,Lmaj promast,WT yeast gro inh,Cl transport mod,ROMK primary,m-calpain inh,ROMK hit retest
CCOC(=O)c1oc2cc(O)c(CC)cc2c(=O)c1-c1cscn1,–,–,–,–,–,·
C/C(=N/NC(=O)C1CCN(S(=O)(=O)c2ccc(C)cc2)CC1)c1cccc([N+](=O)[O-])c1,–,–,–,-2.5,–,–
COc1ccccc1NC(=O)CN(C)S(=O)(=O)c1cc(C)ccc1OC,–,–,–,–,–,·
O=C(CN1CCCCC1)Nc1ccc(S(=O)(=O)N2CCCCCC2)cc1,–,–,–,·,–,·
O=C(NCc1ccco1)C1CC(c2ccccc2O)=NO1 (centres undefined),–,–,–,3.59,–,–
COc1ccc(OC)c(C2=NOC(C(=O)NCc3ccco3)C2)c1 (centres undefined),–,–,–,3.47,–,–
Cc1csc2c(N3CCN(C(=S)Nc4ccc(F)cc4F)CC3)ncnc12,·,·,–,-3.3,–,0.061
COc1ccc(NC(=O)c2cc3c(Cl)nc4ccccc4c3s2)cc1OC,–,–,–,–,–,·
